Measured values as given in PubChem BioAssay.
Calls of active or inactive are those of the source.

What was measured:
[1] = anti-His antibody binders, primary screen, artefact control for SMM control protein annotation, biochemical, small-molecule microarray, 635 nm fluorescence (AID 1128); conditions: anti-His Alexa647 antibody binding, higher = more signal;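 also: score merges feature fluorescence with signal-to-noise for each printed compound spot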
[2] = system: Human papillomavirus type 1a E7 protein (residues 1-88); assay: HPV1a E7 small-molecule binders, primary screen, biochemical, small-molecule microarray, residues 1-88, 635 nm (AID 1129); conditions: small-molecule microarray binding, fluorescence 635 nm; higher = more signal
[3] = biological target: Focal adhesion kinase 1 (Homo sapiens) (UniProt Q05397); assay: small-molecule microarray binders of FAK, primary screen, biochemical, 635/667 nm fluorescence, BSA, DTT (AID 1130); conditions: PTK2 binding, 635 nm fluorescence, higher = more signal;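 also: composite of spot emission at 667 nm and signal to noise over triplicate slides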
Sequence of Focal adhesion kinase 1 (Homo sapiens) (Q05397 whole entry, looked up): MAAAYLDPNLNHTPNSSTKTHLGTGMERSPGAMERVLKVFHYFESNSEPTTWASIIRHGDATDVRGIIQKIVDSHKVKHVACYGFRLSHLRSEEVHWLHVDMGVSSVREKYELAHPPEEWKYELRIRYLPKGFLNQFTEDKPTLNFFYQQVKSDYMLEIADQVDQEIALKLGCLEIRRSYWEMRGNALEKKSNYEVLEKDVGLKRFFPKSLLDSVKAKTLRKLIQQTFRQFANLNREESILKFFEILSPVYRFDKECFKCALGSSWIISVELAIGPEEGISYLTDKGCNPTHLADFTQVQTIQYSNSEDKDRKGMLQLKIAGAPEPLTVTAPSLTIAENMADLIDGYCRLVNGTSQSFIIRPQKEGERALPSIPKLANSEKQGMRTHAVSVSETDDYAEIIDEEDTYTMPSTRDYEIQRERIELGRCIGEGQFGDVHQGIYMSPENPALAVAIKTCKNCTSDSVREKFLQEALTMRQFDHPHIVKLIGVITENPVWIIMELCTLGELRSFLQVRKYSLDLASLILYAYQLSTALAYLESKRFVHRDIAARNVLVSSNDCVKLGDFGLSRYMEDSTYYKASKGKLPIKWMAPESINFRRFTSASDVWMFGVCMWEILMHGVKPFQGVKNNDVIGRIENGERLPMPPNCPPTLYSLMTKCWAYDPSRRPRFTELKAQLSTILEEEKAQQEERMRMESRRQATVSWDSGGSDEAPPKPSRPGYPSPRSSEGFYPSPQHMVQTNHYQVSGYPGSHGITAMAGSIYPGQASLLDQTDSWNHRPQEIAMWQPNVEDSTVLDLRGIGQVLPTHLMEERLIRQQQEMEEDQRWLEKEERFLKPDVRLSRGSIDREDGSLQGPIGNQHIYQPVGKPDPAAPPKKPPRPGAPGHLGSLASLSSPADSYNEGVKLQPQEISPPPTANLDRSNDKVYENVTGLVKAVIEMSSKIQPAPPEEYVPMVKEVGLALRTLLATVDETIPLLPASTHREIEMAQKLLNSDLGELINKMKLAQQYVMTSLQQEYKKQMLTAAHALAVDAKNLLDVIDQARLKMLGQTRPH

[4] = system: Fibrinogen (Alexa647-labelled); assay: fibrinogen binders on compound microarrays, profiling panel, artefact control for SMM control-protein annotation, biochemical, small-molecule microarray, 635/667 nm fluorescence (AID 1131); conditions: fibrinogen-A647 binding fluorescence, higher = more signal;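 also: z-score merges 667 nm fluorescence with per-spot signal-to-noise over triplicate slides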
[5] = biological target: Follistatin (Homo sapiens) (UniProt P19883); assay: follistatin binders on small-molecule microarrays, primary screen, biochemical, small-molecule microarray, 635/667 nm fluorescence (AID 1132); conditions: FST binding, 635 nm fluorescence, higher = more signal
Sequence of Follistatin (Homo sapiens) (P19883 whole entry, looked up): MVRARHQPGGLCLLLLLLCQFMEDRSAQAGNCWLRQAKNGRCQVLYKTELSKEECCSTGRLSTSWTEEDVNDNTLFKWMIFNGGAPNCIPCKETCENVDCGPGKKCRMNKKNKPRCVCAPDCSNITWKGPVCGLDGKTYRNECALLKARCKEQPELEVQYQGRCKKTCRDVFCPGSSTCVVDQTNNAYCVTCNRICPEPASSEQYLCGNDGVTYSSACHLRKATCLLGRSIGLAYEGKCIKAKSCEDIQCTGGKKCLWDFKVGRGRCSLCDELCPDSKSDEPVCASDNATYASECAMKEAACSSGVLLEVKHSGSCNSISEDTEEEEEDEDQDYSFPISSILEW

[6] = biological target: Fibroblast growth factor 2 (Homo sapiens) (UniProt P09038); assay: FGF2 binders on small-molecule microarrays, primary screen, biochemical, small-molecule microarray, 635/667 nm fluorescence (AID 1133); conditions: small-molecule microarray binding, FGF2, fluorescence 635/667; higher = more signal
Sequence of Fibroblast growth factor 2 (Homo sapiens) (P09038 whole entry, looked up): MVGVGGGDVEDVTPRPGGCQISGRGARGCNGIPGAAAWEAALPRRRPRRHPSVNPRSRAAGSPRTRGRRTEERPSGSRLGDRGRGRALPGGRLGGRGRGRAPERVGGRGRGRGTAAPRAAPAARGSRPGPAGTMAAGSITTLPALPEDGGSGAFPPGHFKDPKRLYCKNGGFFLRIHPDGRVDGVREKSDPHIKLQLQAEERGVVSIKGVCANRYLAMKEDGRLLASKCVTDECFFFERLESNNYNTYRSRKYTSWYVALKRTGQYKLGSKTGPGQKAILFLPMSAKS

[7] = mitochondrial membrane potential change in A549 cells, profiling panel, cell-based, JC-1 fluorescence, basal, 24 h, 100 nL (AID 1138); conditions: higher = more signal;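 also: A549 lung adenocarcinoma cells under basal conditions with no added stimulus; test concentration not given here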
Lefty1 = Lefty1 binders on small-molecule microarrays, primary screen, biochemical, small-molecule microarray, 635/667 nm fluorescence (AID 1139); conditions: small-molecule microarray binding, fluorescence 635/667; higher = more signal
[8] = system: wheat germ agglutinin (Triticum aestivum), Alexa647-labelled; assay: wheat germ agglutinin binders on compound microarrays, profiling panel, artefact control for SMM control-protein annotation, biochemical, small-molecule microarray, 635/667 nm fluorescence (AID 1140); conditions: WGA-A647 binding, 635 nm fluorescence, higher = more signal;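 also: score merges 667 nm feature emission with signal to noise over triplicate slides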
[9] = biological target: Luciferin 4-monooxygenase (Photinus pyralis) (UniProt P08659); assay: firefly luciferase enzyme inhibitors, primary screen, biochemical, luminescence, purified enzyme, 2006 set (AID 1141); conditions: SteadyGlo luminescence, 30 min, higher = more signal, called active from +8 up or from −8 down;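 also: cell-free assay with purified firefly luciferase at 100 ng per well in PBS; test concentration not given here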
Sequence of Luciferin 4-monooxygenase (Photinus pyralis) (P08659 whole entry, looked up): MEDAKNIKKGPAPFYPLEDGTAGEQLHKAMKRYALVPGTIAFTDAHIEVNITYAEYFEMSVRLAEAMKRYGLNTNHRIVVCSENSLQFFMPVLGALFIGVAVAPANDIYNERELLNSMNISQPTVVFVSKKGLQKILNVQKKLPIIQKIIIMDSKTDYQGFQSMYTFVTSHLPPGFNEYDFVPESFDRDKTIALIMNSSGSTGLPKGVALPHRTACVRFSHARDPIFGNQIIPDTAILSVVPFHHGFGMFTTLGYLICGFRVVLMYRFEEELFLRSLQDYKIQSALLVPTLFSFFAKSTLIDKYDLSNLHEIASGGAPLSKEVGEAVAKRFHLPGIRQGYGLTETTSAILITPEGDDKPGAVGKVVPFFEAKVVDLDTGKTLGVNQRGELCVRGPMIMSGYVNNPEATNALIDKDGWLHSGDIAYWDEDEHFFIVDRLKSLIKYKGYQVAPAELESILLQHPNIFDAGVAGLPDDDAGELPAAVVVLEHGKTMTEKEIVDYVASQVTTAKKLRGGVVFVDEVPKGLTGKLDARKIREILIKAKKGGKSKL

| Compound | composite z-score [1] | composite z-score [2] | composite z-score [3] | composite z-score [4] | composite z-score [5] | composite z-score [6] | z-score [7] | composite z-score (Lefty1) | composite z-score [8] | z-score [9] |
| --- | --- | --- | --- | --- | --- | --- | --- | --- | --- | --- |
| COc1cc(NN2C(C(O)c3ccccc3)C=CC3C(=O)N(c4ccccc4)C(=O)C32)cc(OC)c1OC (stereo not given) | 1.67 | 1.28 | 0.707 | 0.967 | 0.952 | 0.444 | 1.42 | 0.879 | 1.39 | -2.13 (inactive) |
| C=C[C@H](OC)[C@@H](OC(=O)Nc1ccc(SC)cc1)c1ccc(OCCO)cc1 | 3.12 | 1.22 | 0.39 | -0.332 | 0.236 | 0.453 | -1.56 | -0.444 | 0.833 | -1.94 (inactive) |
| C=CCC(OC(C)=O)[C@@H]1[C@@H](N(Cc2ccc(-c3ccccc3)cc2)C(=O)c2ccc(C)cc2)c2cc(OCCCO)ccc2N1C(=O)c1ccc2ccccc2n1 (stereo not given in full) | -0.512 | -0.0119 | -0.0203 | -0.459 | 0.0869 | -0.006 | 3.18 | -0.135 | -0.0101 | -1.9 (inactive) |
| O=C(NCc1ccccc1)[C@@H]1c2ccccc2C(=O)N(C2CCCCC2)[C@H]1c1ccc(CO)cc1 | 0.61 | 1.01 | 0.405 | -0.0594 | 1.29 | 0.487 | 2.15 | 0.917 | 0.803 | -0.441 (inactive) |
| COc1ccc([Si](C)(C)[C@@H]2[C@@H](CCO)O[C@]3(C(=O)N(Cc4cccc(N5CCCCC5=O)c4)c4ccccc43)[C@H]2C)cc1 | 0.49 | 1.17 | 0.0366 | 0.825 | 1.01 | 0.885 | -0.425 | 0.883 | 0.746 | -0.724 (inactive) |
| C=C[C@@H](C)[C@@H](OC(=O)Nc1ccc(OC)cc1)c1ccc(O)c2ccccc12 | 0.305 | 0.52 | -0.209 | 0.521 | 1.16 | 1.22 | -1.38 | 0.676 | 0.449 | -5.76 (inactive) |
| C=C(COC)C(=O)CC[C@@H](OC(=O)c1ccccc1-c1ccccc1C(=O)O)c1ccc(CO)o1 | 1.73 | 0.339 | 0.0109 | -0.363 | 1.05 | 1.81 | -0.789 | 1.56 | -0.407 | -3.78 (inactive) |
| C[N+](C)(C)CCCC[C@@H]1NC(=O)[C@H]2C[C@@H](C(=O)O)[C@@H](c3cccc(OCCO)c3)N2C1=O | 3.61 | 1.21 | 2.21 | 0.973 | 1.15 | 0.9 | 0.455 | 0.804 | 1.57 | -0.317 (inactive) |
| CC(C)(C)OC(=O)CC[C@@]1(C(=O)NCC(O)CO)N=C(c2ccc(OCCCO)cc2)O[C@@H]1c1ccccc1 (stereo not given in full) | 0.0885 | 0.913 | 0.415 | 0.681 | 0.392 | -0.691 | 0.477 | -0.0491 | 0.467 | -0.962 (inactive) |
| O=C(NCc1ccccc1)[C@@H]1c2ccccc2C(=O)N(Cc2cc(F)cc(C(F)(F)F)c2)[C@H]1c1ccc(CO)cc1 | 2.54 | 1.19 | 0.187 | 0.571 | 1.27 | 0.339 | 1.45 | 0.61 | 0.144 | -1.13 (inactive) |
| CCCCN1CC=CC23O[C@@H]4/C=C\CCCOC(=O)C4[C@H]2C(=O)N(C(C)CO)[C@@H]3C1=O (stereo not given in full) | -1.02 | -0.582 | -0.56 | 0.347 | -0.446 | -0.38 | 0.532 | -0.291 | -0.362 | -0.315 (inactive) |
| C=CCOC(=O)[C@@H]1[C@H]2C(=O)O[C@H](c3ccccc3)[C@H](c3ccccc3)N2[C@H](c2ccc(OCCOC(=O)[C@H]3C[C@H]4C(=O)N[C@@H](CC(C)C)C(=O)N4[C@H]3c3cccc(OCCO)c3)cc2)[C@@]12C(=O)Nc1ccc(I)cc12 | 2.26 | 1.19 | 0.844 | 0.587 | 1.38 | 1.63 | -0.736 | 1.5 | 0.34 | -0.201 (inactive) |
| CN1C(=O)C2C=CC(C(O)C3=C[C@H]4C[C@@H](C3)C4(C)C)N(Nc3ccc([N+](=O)[O-])cc3[N+](=O)[O-])C2C1=O (stereo not given in full) | 1.45 | 1.16 | 0.588 | 0.978 | 1.07 | 0.0958 | 0.731 | 0.181 | 1.02 | -0.88 (inactive) |
| CS(=O)(=O)CCOC(=O)C1=CC(c2ccc(CO)cc2)=CC(c2cccs2)N(Cc2cccc(OC(F)(F)F)c2)C=C1C(=O)OCCS(C)(=O)=O (stereo not given) | 0.419 | 0.969 | 0.513 | 1.01 | 1.21 | 0.0903 | 1.91 | 0.836 | 0.929 | -1.86 (inactive) |
| OCCCc1cc[n+](Cc2cccc(OC(F)(F)F)c2)cc1 | 1.62 | 1.01 | 0.917 | 0.315 | 1.18 | 0.58 | -0.672 | 0.714 | 0.889 | 1.14 (inactive) |
| Cc1cc(C)c(C(O)C2C=CC3C(=O)NC(=O)C3N2Nc2ccccn2)c(C)c1 (stereo not given) | 0.735 | 1.03 | 0.471 | 0.925 | 1.11 | -0.719 | 0.513 | 0.0668 | 0.994 | -1.56 (inactive) |
| Oc1ccc2cc[n+](Cc3cccc(OC(F)(F)F)c3)cc2c1 | 0.644 | 0.0093 | 0.295 | -0.0505 | 1.33 | 1.51 | 0.579 | 1.38 | -0.0259 | -0.256 (inactive) |
